# In all, about 11,000 compounds went through this assay and about 310 (2.8%) were called active. Cut-off read from the data, not from the text of the source: active = activity change below about -85%; inactive = the rest. The list comes from a sample in which actives are over-represented; it also holds similar structures and randomly drawn compounds.
# System: intestinal alkaline phosphatase [Mus musculus]
# Experiment: mouse intestinal phosphatase enzyme activation – biochemical, luminescence, single concentration, confirmation (AID 434970)
# Settings: purified mouse IAP, CDP-Star luminescence, 30 min, at 10 µM; activation factor: measured here: IAP activation factor, stronger effect = higher value; activity change, negative = activation: stronger effect = lower value
SMILES,activation factor,"activity change, negative = activation"
COCCCNC(=O)C[C@H]1C[C@H](C(=O)N2CCCCC2)[C@@]2(CCc3ccccc3)c3[nH]c4ccc(Cl)cc4c3CCN2C1=O,1.2,-19.7% (inactive)
O=C(NCc1cccc2ccccc12)Nc1ccccc1,1.74,-74.1% (inactive)
Cc1ccc(NC(=O)CSCC(=O)O)c(C)c1,1.07,-7.15% (inactive)
COc1ccc(CCNC(=O)c2cc(-c3cc(Cl)cc(Cl)c3)oc2C)cc1,2.07,-107% (active)
Cc1ccc(C(=O)N2CCOCC2)cc1Cl,0.984,1.65% (inactive)
COc1ccc(NC(=O)NCc2ccncc2)cc1,1.01,-0.85% (inactive)
N#C/C(=C1/CCCCCN1)c1nc2ccccc2[nH]1,1.08,-7.65% (inactive)
CC(=O)c1sc(Nc2nc(C)cc(C)n2)nc1C,0.928,7.2% (inactive)
COc1cccc(C(=O)NC2CCN(C(=O)N3CCCCC3)CC2)c1,1.09,-9.3% (inactive)
Cc1cc(C)cc(NC(=O)Cn2c(-c3ccccc3Cl)nc3ccccc32)c1,2.48,-148% (active)
COc1cc(NC(=O)NCC2CCN(Cc3ccccc3Cl)CC2)cc(OC)c1OC,2.47,-148% (active)
Cc1cccc(-n2c(SCC(=O)Nc3ccc4c(c3)OCO4)nnc2-c2ccoc2C)c1,1.03,-2.65% (inactive)
COc1cccc(CN(CC(=O)NC2CCCC2)C(=O)Cn2nnc(-c3cccs3)n2)c1,1.07,-7.3% (inactive)
NC(=O)NC[C@@H]1CC[C@@H](Cc2ccc(-c3ccccc3)cc2)O1,1.01,-0.6% (inactive)
CC(Oc1ccc(Br)cc1)C(=O)N1CCc2ccccc21 (stereo not given),1.16,-16.1% (inactive)
O=C(O)CCSc1nc(C(F)(F)F)cc(=O)n1-c1ccccc1,1.01,-1% (inactive)
CCOC(=O)c1cnn(-c2ccc(Cl)cc2)c1C1CCN(C(=O)OC(C)(C)C)CC1,1.12,-12.1% (inactive)
Cn1c(COc2ccc3ccccc3c2)nnc1SCC(=O)O,0.952,4.85% (inactive)
Cc1ccc(CNC(=O)c2ccc(NC(=O)CCS(=O)(=O)c3cccs3)cc2)cc1,0.978,2.15% (inactive)
O=C(Nc1ccc(C(=O)N2CCCCC2)cc1)Nc1cccc(Cl)c1,2.39,-139% (active)
C#CCOCCOCCOCCNc1nc(N2CCN(C(=O)CCCCCCCCCCNC(=O)Cn3cc(CCCCCN)nn3)CC2)nc(N2CCN(C(=O)CCCCCCCCCCNC(=O)[C@@H](CCSC)n3cc(CCO)nn3)CC2)n1,3.56,-256% (active)
Cc1cccc(NC(=O)NC(C)CCc2ccccc2)c1 (stereo not given),2.83,-183% (active)
Cc1csc(NC(=O)Nc2ccc(Cl)cc2)n1,1.11,-11.1% (inactive)
Cc1ccc(C(=O)NC(Cc2ccc(C(C)(C)C)cc2)C(=O)O)cc1 (stereo not given),1.03,-3.5% (inactive)
Oc1c(C=C2N=c3ccccc3=N2)sc(=S)n1-c1ccc(F)cc1,0.615,38.5% (inactive)

SMILES,activation factor,"activity change, negative = activation"
O=C(O)CS(=O)(=O)c1ccc(Oc2ccc(S(=O)(=O)CC(=O)O)cc2)cc1,1.1,-10.4% (inactive)
Cc1cccc(Cn2cnc3c(NS(C)(=O)=O)c(C)c(C)cc32)c1,1.13,-12.6% (inactive)
CCOC(=O)C1=CN(Cc2cccc(F)c2)S(=O)(=O)NC1c1ccc(F)c(Cl)c1 (stereo not given),0.881,11.9% (inactive)
CCCCNC(=O)C(C1CCCCC1)N(CCN(C)C)C(=O)CCCN1C(=O)NC(c2ccc(-c3ccccc3)cc2)C(C(=O)OCc2ccccc2)=C1C (stereo not given),2.49,-148% (active)
COc1ccccc1-c1nnc(SCCN2CCOCC2)n1-c1ccc(C)cc1,0.947,5.3% (inactive)
Cc1ccc(NC(=O)Nc2cc(S(=O)(=O)N(C)C)ccc2C)cc1,1.84,-83.7% (inactive)
N#Cc1ccc(NC(=O)Nc2ccc(Cl)cc2)cc1,1.73,-72.5% (inactive)
Cn1c(Cn2cnc3ccccc32)nnc1SCC(=O)CC(=O)Nc1ccccc1,0.996,0.45% (inactive)
CCOC(=O)CC1(c2ccccc2)CCOC(C)(C)C1 (stereo not given),0.94,6.05% (inactive)
O=C(Nc1cc(Cl)cc(Cl)c1)C1CCC(=O)N1Cc1ccccc1Cl (stereo not given),1.71,-70.5% (inactive)
S=C(NCCNCc1ccccc1)NC1CCCCC1,1.18,-18% (inactive)
COc1ccc(OC)c(S(=O)(=O)N2CCC(C(=O)NC(C)c3ccccc3)CC2)c1 (stereo not given),1.03,-3.4% (inactive)
CC(C)OCCCNC(=O)C(=O)NCCCOC(C)C,0.962,3.8% (inactive)
Fc1ccc(OCc2nn3cnnc3s2)cc1,0.923,7.75% (inactive)
CC[C@H](C)[C@@H](C(=O)NCCCCCCCCCCC(=O)N1CCN(C(=O)OC(C)(C)C)CC1)n1cc(CCCCN=C(NC(=O)OC(C)(C)C)NC(=O)OC(C)(C)C)nn1,2.29,-128% (active)
CC(=O)c1ccc(NC(=O)N2CCN(c3cccc(Cl)c3)CC2)cc1,1.08,-7.6% (inactive)
Cc1ccc(C(=O)NC(Cc2cccc(C(F)(F)F)c2)C(=O)O)cc1 (stereo not given),1.14,-13.9% (inactive)
COc1ccc(-c2noc(CCCC(=O)NCCc3ccccc3)n2)cc1OC,0.998,0.25% (inactive)
O=C(Nc1ccccc1)Nc1cc(Cl)cc(Cl)c1,3.41,-241% (active)
Cc1cc2nc(C)n(CCCNC(=O)Nc3cccc4ccccc34)c2cc1C,2.18,-118% (active)
CC1=C(C(N)=O)C(c2cccnc2)n2nc(-c3cccc(Cl)c3)nc2N1 (stereo not given),0.96,4% (inactive)
Cc1ccc2[nH]c3c(N4CCN(Cc5ccccc5)CC4)ncnc3c2c1,1.25,-24.6% (inactive)
COc1cc(OC)c2c(-c3ccccc3)cc(=O)oc2c1C(CCN1CCOCC1)c1ccc(N(C)C)cc1 (stereo not given),0.992,0.8% (inactive)
CC(C)OC(=O)c1cccc(NC(=O)c2ccccc2)c1,0.988,1.25% (inactive)
COc1ccc(CCNC(=O)NC2CCCCC2)cc1,0.976,2.4% (inactive)
